The full ranking holds about 25,000 sequences; the median of “ln(normalized median fluorescence intensity)” is about 9.3, and the highest 2% start at about 10. Only a selection was taken, and the highest values are over-represented in it overall.

This note sets out measurements from the supplement of paper PMC11417369.

This test relates to PF3D7_0420300 AP2 domain 1 (GST-tagged). Put plainly: gcPBM binding intensity (ln(normalized median fluorescence intensity)); higher = stronger DNA binding. A digest of the protocol:
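After 1 h on an Agilent 4 × 180k array of primer-extended double-stranded 36-bp intergenic genomic probes and negative controls, bound GST-tagged P. falciparum DNA-binding domains were detected with Alexa488 anti-GST antibody and scanned at 488 nm. The domains had been expressed in E. coli, and binding took place in 1× PBS with 1% milk, 0.2 mg/ml BSA, 0.5% salmon testes DNA and 0.03% Triton X-100. Binding intensity is the highest Masliner-normalised natural-log median intensity across replicate spots of either probe orientation.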
As to “ACCCATATAATATATACACACATATATATATATATA [CACACA_site4731]”, the “gcPBM binding intensity (ln)” value came out at 9.52.
On to “TATATATATATACCAACACACATACAGATATATATA [CACACA_site5060]”, for which the “gcPBM binding intensity (ln)” value was found to be 9.7.
For “ATATAAATATTAATTACACACAAAAAAAAAAAAAAA [CACACA_site6671]” the value was 9.35.
The value for “AAAAAAAAAAAACATACACACATACATACCTATATA [CACACA_site6575]” was 9.78.
Consider “TACATATATAAAAAAACACACACATATATATATATA [CACACA_site8315]”, for which the “gcPBM binding intensity (ln)” value is 9.54.
With “AATATATATATACATACATGCATACATATATATATA [TGCATGCA_site784]”, the “gcPBM binding intensity (ln)” value turned out to be 9.24.
The value for “TAATAATAGTAAATATGTACATATATATATATATAG [XGTACX_site4602]” was 9.26; that for “AATATAATATAATATAGTACGTAAAAATATTATACA [XGTACX_site2170]” was 9.47.
In the case of “ATAAATATTAAAAGTACACACAGATACACTAATTAT [CACACA_site1808]”, the “gcPBM binding intensity (ln)” value was 9.75.
For the sequence “GTAATATCAATATAAAGTACACACTATAGTATGTAT [XGTACX_site4714]”, the “gcPBM binding intensity (ln)” value stood at 9.52.
As for “TTTTCATTAAGATACTTATAATAGTTTATTAGTAAA [CACACA_negctrl_site586]”, the “gcPBM binding intensity (ln)” value was determined as 8.77.
For “ATATAATAAAATGACACACGCATATATATATATATA [CACACA_site2789]” the value was 9.33.
The value for “AATTAGATACTAACAAGTACATATATATATATATAT [XGTACX_site2252]” was 9.59; that for “TTTGGCTAGTCAAGTTGTACAAAAAAAAAAAAAAAA [XGTACX_site8382]” was 8.58; that for “AAATAATTTGTTGACACACACACACCCATACATATA [CACACA_site2285]” was 10.2.
Turning to “AAATAATTCAAAAAAACACACAAATTACAAAATAAA [CACACA_site269]”, the “gcPBM binding intensity (ln)” value worked out at 9.72.
With “ATTAAAAAAGAATATACACACCAAAACTGTTTGTTA [CACACA_site4687]”, the “gcPBM binding intensity (ln)” value turned out to be 9.21.
As for “CAAAGACACAAACACACACACACATACATACATACA [CACACA_site453]”, the “gcPBM binding intensity (ln)” value was 10.1.
With “ATACATATATTAGGATGTACGTTTATTTTAGTTATT [XGTACX_site7169]”, the “gcPBM binding intensity (ln)” value is 9.47.
The value for “TATATATATACCAACACACATACATATATATATATA [CACACA_site1795]” was 9.46; that for “TTTCTTATATAAGTGTACTAAAATATATATATGCAA [GTGCAC_negctrl_site546]” was 9; that for “ATATAAGTATATCTATGTACATACAATATAAATGTA [XGTACX_site2153]” was 9.09.
For “CACACTAAAAGACACACACACACACGCATATAAATA [CACACA_site7874]” the value was 10.2; for “TGGGAATAAAAACACACACACACACCGATATATATA [CACACA_site5875]”, 10.3.
Consider “TTAAAATATACATAAACACACACAAAACGTTTAAGA [CACACA_site8267]”, for which the “gcPBM binding intensity (ln)” value worked out at 9.9.
For “TACCCACTAAAATACACACACACACCCACATATATA [CACACA_site6141]” the value was 10.2; for “AAAAAAAACAGACACACACACATACAAAATATATAT [CACACA_site1449]”, 10.2; for “GGACAACAAACAAACACACACAAAAAAAAAATAAAA [CACACA_site3791]”, 9.84.
For “CACAGACACCCATACACACACATACCCATATATATA [CACACA_site5023]” the value was 10; for “AAAACAAACGGACACACACACATATATATATATATA [CACACA_site5924]”, 9.97.
Consider “CACCCCCACAGACACACACACACACCCATATATATA [CACACA_site364]”, for which the “gcPBM binding intensity (ln)” value was determined as 10.3.
Take “AAAAAAAAAAAAAAGACACACATATATATATATATA [CACACA_site633]”: the “gcPBM binding intensity (ln)” value came out at 9.15.
For “AAAAAAAAAAAACACACACACAAAATAAACAAACAA [CACACA_site2721]” the value was 10.3; for “TTACCAAAAACCTCAAGTACAAAAAATCCCTAATAT [XGTACX_site2313]”, 9.37; for “AATGCTATCATTAATGCACACATTTAAAATTAATAT [CACACA_site3548]”, 9.22.
For the sequence “TTTTTTATAGTACATTACCAAAAAAAAAAAAAAAAA [GTGCAC_negctrl_site549]”, the “gcPBM binding intensity (ln)” value came out at 8.32.
Regarding “ATAATAATATAAAAATGTACATATATTTATAATTGT [XGTACX_site3429]”, the “gcPBM binding intensity (ln)” value was 9.23.
For “AAAAAAAAAAAAAAAACACACATACATACATACATA [CACACA_site6125]” the value was 9.61; for “TATTGCCCTGGACACACACACATATATATATATATA [CACACA_site5389]”, 9.88; for “AAAAAAAAGAAAAACACACACATATATATATAGAAT [CACACA_site1006]”, 10.2.
Consider “CAACAAAAGAAACACACACACACAAACACAAAAAAA [CACACA_site3389]”, for which the “gcPBM binding intensity (ln)” value stood at 10.
As for “ATTTTTGTAAATACATGTACATATATATGCATATCC [XGTACX_site6353]”, the “gcPBM binding intensity (ln)” value stood at 9.49.
The value for “ATAAATAATATAAATACACACTAAAAAAAATATATA [CACACA_site4456]” was 9.7; that for “AAAATTCTTCGGGGGAGTACAAGGATATTCTACGTT [XGTACX_site3974]” was 9.53; that for “TAAATTTATAAATCACGTACATATTTATTTATATTT [XGTACX_site4532]” was 9.19.
For the sequence “TATATATATATACCTTGTACTTACATTCGCATATAA [XGTACX_site2466]”, the “gcPBM binding intensity (ln)” value was determined as 9.32.
The value for “TATAGTGATATATACACACACTTGTCTTGTAAAAAT [CACACA_site6594]” was 9.53; that for “TATCCATATTTGTTCACACACACACCGATTTATATA [CACACA_site5888]” was 10.1; that for “ATATATATATATATATATATAATAAAAGATCATTTA [XGTACX_negctrl_site371]” was 9.09.
In the case of “ACGTTTGATACACATAAAGTTTTCCTTTGAATGTAC [CACACA_negctrl_site106]”, the “gcPBM binding intensity (ln)” value is 9.26.
Regarding “AAAAAAAAAAGAAACACACACATATATATATAGAAT [CACACA_site1777]”, the “gcPBM binding intensity (ln)” value was determined as 10.1.
Take “GGCAACATTTGAAACACACACACATACAAACAAACA [CACACA_site3307]”: the “gcPBM binding intensity (ln)” value is 9.97.
For “ATTAAACATAAATATGCACACATATACATATATTCA [CACACA_site8850]” the value was 9.4.
For the sequence “TAAAAAGGAAGACACACACACACATATATAAATATA [CACACA_site7657]”, the “gcPBM binding intensity (ln)” value worked out at 10.2.
For “AAATATTTTATACTTGCACACAAAATATATTAAAAT [CACACA_site8606]” the value was 9.32; for “AAAGAAATAAGGTGCACACATATACAGATATATATA [CACACA_site4399]”, 9.66.
As for “GGCAAATTTATTATACCCACATACATACATACATAC [XGTACX_negctrl_site186]”, the “gcPBM binding intensity (ln)” value was determined as 9.24.
For “TCTTTTAAATAACAACATAAATAAATAAATAAATAA [GTGCAC_negctrl_site319]” the value was 9.01.
The value for “AATATAAGCAAATACACACACACATATATATATATA [CACACA_site3805]” was 10.
The value for “TCCTACATATAAAAATGTACCCATTGTTTTTTTTTT [XGTACX_site7205]” was 9.11; that for “TAATATATGTATTGCACACCTATAACCATTATTTCT [CACACA_site1498]” was 9.51.
Turning to “AAACATAAGAGACACACACACATATATAAATAAATA [CACACA_site7674]”, the “gcPBM binding intensity (ln)” value was 10.2.
